# Test results: PubChem BioAssay (NCI)
# “And” between values parts separate entries of the source, which are not always exact repeats. Equal values may be shown once. The panel holds about 83,000 compounds, 20% with a hit somewhere; the sample as a whole holds those more often.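 Cells were grown in 96-well plates and exposed to the test compound at a single concentration for 48 hours; results are reported as percent growth, with values below 10 considered active.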 Values without a mark were called inactive. The source made the active and inactive calls.
# Tested on: MDA-MB-468 breast
# Test: NCI-60 one-dose screen, 48 h (100 = growth as untreated, 0 = no growth, -100 = all killed)
# Settings: 10 µM unless noted
row,SMILES,growth
1,S=c1ccc2ccccc2[nH]1,98% and 116%
2,Oc1cccc(-c2nc3sccn3c2-c2ccncn2)c1,83%
3,COc1ccc(-c2nc([C@@H](C)Sc3nc(N)cc(N)n3)c(C)s2)cc1OCCN1CCOCC1,92.7%
4,Cc1sc(NC(=O)c2ccc(C(C)(C)C)cc2)c(C(=O)O)c1C,80%
5,N=c1ccn2c(n1)OC1C(O)C(CO)OC12 (stereo unspecified),6.2% (active)
6,CCCCNCC(=O)Nc1ccc(C(=O)OCC)cc1,103%
7,O=[N+]([O-])c1ccc(N/N=C/c2cccc3ccccc23)nc1,77.2%
8,CC[C@@H](C(=O)[C@@H](C)[C@@H](O)[C@H](C)[C@@H]1O[C@@H]([C@@H](CC)C(=O)N(CC)CC)CC[C@@H]1C)C1O[C@]2(C=CC(=O)[C@]3(CC[C@@](C)([C@H]4CC[C@](O)(CC)[C@H](C)O4)O3)O2)[C@H](C)C[C@@H]1C (stereo partly specified),-12.9% (active)
9,CCN(CC)S(=O)(=O)c1ccc(-c2nc(C(Cl)Cl)nc3cc(-c4ccc(F)cc4)nn23)cc1,-31.9% (active)
10,COc1cc2cc(Oc3ccc(NC(=O)c4cc(C(F)(F)F)cc(C(F)(F)F)c4)cc3)c(C)nc2cc1OCCN1CCOCC1,66.9%
11,CN(C)CCN1C(=O)c2cccc3c(-c4ccc(-c5nc6c7ccccc7c7ccccc7c6[nH]5)cc4)ccc(c23)C1=O,108%
12,O=Nc1c(-c2c(O)[nH]c3ncccc23)[nH]c2ccccc12,28.4%
13,CC1(C)NC2=C(C(Nc3cccnc3)N1)C(c1ccc([N+](=O)[O-])cc1)C(C(=O)c1ccc(N=[N+]=[N-])cc1)O2 (stereo unspecified),115%
14,COc1ccc2c(c1)C(C)Cc1c(ncnc1-n1cnc3cc(C)ccc31)N2C (stereo unspecified),7.23% (active)
15,O=C(c1ccccc1)N(CCc1ccc(Cl)cc1)C(=S)N(C(=O)c1ccccc1)c1ccccc1,36%
16,Cc1sc2ncnc(Sc3nc4ccccc4[nH]3)c2c1C,-86.6% (active)
17,CC[n+]1c(C)ccc2cc(C)ccc21,58.1%
18,Cc1ccc([C@@H]2C[C@H](O)Cc3ccccc3N2)s1,124%
19,OC(c1cc(C23CC4CC(CC(C4)C2)C3)nc2c(Cl)cc(Cl)cc12)C1CCCCN1 (stereo unspecified),-89.7% (active)
20,COc1ccc(S(=O)(=O)c2ccc(F)cc2)cc1,105%
21,C#CCN(C)CCCOc1ccc(NCc2ccc(/C=C/C(=O)NO)cc2)cc1Cl,-47.6% (active)
22,O=C(Cc1ccccn1)C(F)(F)C(F)(F)C(F)(F)F,115%
23,COCCNC(=O)c1ccc(-c2nc3ccc4[nH]ncc4c3c3c2CCCC3)cc1,4.81% (active)
24,COc1ccc(COC(=O)CC(C)C)cc1,102%
25,Cc1ccc(C(=O)Nc2cccc(F)c2)cc1NC(=O)C1(c2ncnc3[nH]ccc23)CC1,85.8%
26,Nc1ncc(-c2cnn(C3CCNCC3)c2)cc1-c1nc2cc(Cl)ccc2o1,-94.3% (active)
